# Measurements: PubChem BioAssay (NCI)
# The panel holds about 83,000 compounds, 20% with a hit somewhere; the sample as a whole holds those more often.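 Method: cells in 96-well plates; compound added at one concentration; 48 h incubation; percent growth measured; values under 10 scored active.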 Unmarked numbers belong to inactive results. Active and inactive are the calls of the source.
# Legend:
# Assay in all cases: NCI-60 one-dose screen, 48 h (100 = growth as untreated, 0 = no growth, -100 = all killed)
# A549/ATCC NSCLC = details: 10 µM unless noted
# COLO 205 colon = details: 10 µM
# TK-10 renal = details: 10 µM unless noted
# CCRF-CEM leukemia = details: 10 µM unless noted
# SR leukemia = details: 10 µM
# RPMI-8226 leukemia = details: 10 µM unless noted
# OVCAR-5 ovarian = details: 10 µM unless noted
# OVCAR-4 ovarian = details: 10 µM unless noted
# IGROV1 ovarian = details: 10 µM
# NCI/ADR-RES ovarian = details: 10 µM unless noted
# HCT-116 colon = details: 10 µM unless noted
# NCI-H522 lung = details: 10 µM unless noted
# M14 melanoma = details: 10 µM unless noted
# SK-MEL-2 melanoma = details: 10 µM unless noted
# EKVX NSCLC = details: 10 µM unless noted
# ACHN renal = details: 10 µM unless noted
# SK-OV-3 ovarian = details: 10 µM unless noted
# HS 578T breast = details: 10 µM unless noted
Structure (SMILES),growth (A549/ATCC NSCLC),growth (COLO 205 colon),growth (TK-10 renal),growth (CCRF-CEM leukemia),growth (SR leukemia),growth (RPMI-8226 leukemia),growth (OVCAR-5 ovarian),growth (OVCAR-4 ovarian),growth (IGROV1 ovarian),growth (NCI/ADR-RES ovarian),growth (HCT-116 colon),growth (NCI-H522 lung),growth (M14 melanoma),growth (SK-MEL-2 melanoma),growth (EKVX NSCLC),growth (ACHN renal) [%],growth (SK-OV-3 ovarian),growth (HS 578T breast)
CNC(=O)Oc1ccccc1,94.9%,104%,122%,111%,99%,96.4%,101%,88.7%,116%,102%,106%,–,–,–,–,–,–,–
CCOc1cc(C=C(C#N)C#N)cc(Br)c1O,102%,103%,102%,102%,93.4%,105%,108%,103%,109%,104%,99.2%,100%,98%,102%,104%,106,116%,107%
COc1ccc(/C=C\c2cc(OC)c(OC)c(OC)c2)cc1N/C=C\C(=O)c1c[nH]c2ccccc12,–,–,60.1%,5.7% (active),2.48% (active),19.5%,18.8%,–,21.8%,0.644% (active),–,-9.96% (active),–,32.3%,–,–,–,37.5%
Cc1cc(NC(=O)NCCOc2ccc(N3C(N)=NC(N)=NC3(C)C)cc2Cl)ccc1S(=O)(=O)F,9.6% (active),35.3%,35.3%,18.6%,34.8%,40.5%,26.6%,–,32.5%,–,13.9%,–,32.1%,51.4%,–,94.2,55.4%,–
CCCCNCCc1ccccn1,–,117%,96.8%,92.4%,–,90.2%,101%,106%,116%,105%,–,86.9%,99.6%,87.3%,120%,101,119%,107%
COc1cccc2c1C(=O)c1c(O)c3c(c(O)c1C2=O)CC(O)(/C(C)=N/NC(=O)CCC(=O)N/N=C(\C)C1(O)Cc2c(O)c4c(c(O)c2C(OC2CC(N)C(O)C(C)O2)C1)C(=O)c1c(OC)cccc1C4=O)CC3OC1CC(N)C(O)C(C)O1 (stereo not drawn),–,–,-43.1% [5 µM] (active),-25.2% [5 µM] (active),–,-38% [5 µM] (active),-15.4% [5 µM] (active),-13.5% [5 µM] (active),–,71.8% [5 µM],-31.5% [5 µM] (active),-47% [5 µM] (active),-55.7% [5 µM] (active),-54.3% [5 µM] (active),-19.4% [5 µM] (active),–,-31.4% [5 µM] (active),-11.5% [5 µM] (active)
Cc1cc(NC(=O)/C=C/c2ccc([N+](=O)[O-])cc2)ccc1S(=O)(=O)F,98.8%,102%,96.2%,98.2%,81.3%,87%,–,103%,101%,106%,–,–,112%,–,–,–,–,–
CC1(C)N=C(N)N=C(N)N1c1ccc(CCCCc2ccc(S(=O)(=O)F)cc2)c(Cl)c1,8.36% (active),33.2%,23%,11.5%,33.4%,9.22% (active),40.3%,80.4%,29.1%,103%,12.8%,–,24.3%,30.6%,–,22.1,42%,–
C[CH2][Pb]([CH2]C)([CH2]C)[O]C(=O)COc1ccccc1,–,1.67% (active),–,–,–,–,-5.58% (active),14.8%,2.01% (active),2.79% (active),4.13% (active),–,14.6%,-0.355% (active),–,11.5,4.72% (active),4.72% (active)
CC1(C)N=C(N)N=C(N)N1c1ccc(OCCCCNC(=O)Nc2cccc(S(=O)(=O)F)c2)c(Cl)c1,15.4%,50.4%,62%,23.6%,45.8%,38.1%,32.5%,97.1%,37.9%,110%,16.4%,–,40.4%,81.2%,–,94.9,77.9%,–
Nc1nc(N)c(-c2ccc(Cl)c(Cl)c2)c(/C=C/c2ccc(S(=O)(=O)F)cc2)n1,81.3%,98.1%,–,58.7%,76.3%,93.1%,80.8%,–,89.3%,105%,77.7%,–,–,86.3%,–,67.8,97.2%,–
